The text below walks through data of PubChem BioAssay AID1851 (National Center for Advancing Translational Sciences (NCATS), 2009).

Out of some 16,000 compounds screened, about 5,700 (36%) were called active. Not shown: some 24% with an inconclusive outcome. This is one part of the list. A number with no mark means an inactive call. Calls follow the shape of the dose curve; as a rule, active = well fitted curve in the direction sought with a large enough effect; inconclusive = small, poorly fitted or top-dose-only effect, or effect the other way; inactive = no such curve, though single readings can be large or run the other way.
% is scaled to controls: 0 for no effect and ±100 for the full control effect.

Cytochrome P450 1A2 (Homo sapiens), sequence (P05177 whole entry, looked up): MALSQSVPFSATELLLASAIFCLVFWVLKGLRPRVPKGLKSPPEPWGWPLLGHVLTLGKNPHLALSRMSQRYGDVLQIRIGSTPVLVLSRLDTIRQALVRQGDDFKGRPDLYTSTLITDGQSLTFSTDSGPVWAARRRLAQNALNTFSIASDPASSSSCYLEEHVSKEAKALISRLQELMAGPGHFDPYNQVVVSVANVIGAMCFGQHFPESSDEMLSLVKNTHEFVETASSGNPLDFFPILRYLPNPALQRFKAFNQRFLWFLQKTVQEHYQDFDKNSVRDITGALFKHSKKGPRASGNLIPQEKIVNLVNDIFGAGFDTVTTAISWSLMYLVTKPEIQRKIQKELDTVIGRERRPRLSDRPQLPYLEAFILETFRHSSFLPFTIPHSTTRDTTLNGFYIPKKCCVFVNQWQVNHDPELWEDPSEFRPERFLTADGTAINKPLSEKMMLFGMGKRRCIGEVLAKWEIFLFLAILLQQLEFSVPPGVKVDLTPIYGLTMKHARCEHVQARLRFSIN

The assay concerns the target Cytochrome P450 1A2 (Homo sapiens) (UniProt P05177). In words: Cytochrome panel assay with activity outcomes. The note with it: recombinant CYP, pro-luciferin dealkylation, luminescence, p450-cyp1a2; series mostly up to 57.1 µM; activity, negative = inhibition: at the top concentration.
The AC50 is the concentration giving half of the maximal activity seen. Take `CCn1c(SCc2ccc(Cl)cc2Cl)nc2nc3c(cc2c1=O)CCCC3`: the AC50 was 3.55 µM (active). Still for that read-out and setting: next, `CS(=O)(=O)N1N=C(c2ccc(Br)cc2)CC1c1ccc2c(c1)OCO2` (stereo not drawn): 3.55 µM (active). The same measure, in the same setting: the result for `CN1CCN(c2cc(-c3ccc(N(C)C)cc3)ncn2)CC1` reads 2.51 µM (active). Consider `OCCCN=C1CCCCC1`, for which the activity, negative = inhibition was -9.6% [at 11.4 µM].

With `NC(=O)c1ncn([C@@H]2O[C@@H](CO)[C@@H](O)[C@H]2O)c1O`, the “activity, negative = inhibition” value is -1.3%. `Cc1ccc(NC(=O)c2cccc(N(C)C)c2)cc1NC(=O)c1ccc(O)cc1`: the AC50 is 1.26 µM (active). As to `NS(=O)(=O)c1cc2c(cc1Cl)N[C@@H](C(Cl)Cl)NS2(=O)=O`, the activity, negative = inhibition is 1.35% [at 25.6 µM]. As to `COc1cccc(NC(=S)NNC(=O)C(C)n2nc(C)c([N+](=O)[O-])c2C)c1` (stereo not drawn), the “activity, negative = inhibition” value was -23.7%. On the same count and under the same terms, the result for `Cc1ccc(C)c2sc(NC(=O)c3ccc(N4CCCCC4)c([N+](=O)[O-])c3)nc12` reads 0.997%. Regarding `CN(C)Cc1ccc(O)c(CN(C)C)n1`, the activity, negative = inhibition is -8.37% [at 11.4 µM]. Turning to `CN(C)c1ccc(-c2cc(NCc3cccnc3)ncn2)cc1`, the AC50 was 0.398 µM (active). For the compound `COc1ncnc(NS(=O)(=O)c2ccc(N)cc2)c1OC`, the “activity, negative = inhibition” value was -8.77% [at 25.6 µM].

With `CCc1ccc(N(C(=O)c2csnn2)C(C(=O)NC(C)(C)C)c2ccncc2)cc1` (stereo not drawn), the AC50 is 22.4 µM (active). Turning to `O=C(Oc1ccc(C(=S)N2CCOCC2)cc1Br)c1cc(Cl)ccc1Cl`, the “activity, negative = inhibition” value was -15.3%.

Regarding `FC(F)(F)c1ccccc1-c1cncnc1NCc1cccnc1`, the AC50 is 20 µM (active). Turning to `CCCCN(C(=O)NC(=O)Nc1ccccc1OCC)S(C)(=O)=O`, the AC50 was 20 µM (active). On the same count and under the same terms, the result for `O=C(N/N=C/c1cccc([N+](=O)[O-])c1)c1cc2c(ccc3ccccc32)o1` reads 0.355 µM (active); that for `CCc1c(C(=O)NCc2ccc3c(c2)OCO3)[nH]c(C)c1C(C)=O`, 3.16 µM (active).

As for `CC(C)(C)NC(=O)Cn1nnc(-c2ccccc2NC(=O)c2cnccn2)n1`, the “activity, negative = inhibition” value is -21.1%. On to `Cc1ccccc1C(C(=O)NC1CCCC1)N(C(=O)Cc1cccs1)c1ccc2c(c1)OCCO2` (stereo not drawn), for which the “activity, negative = inhibition” value is -11%. For the compound `CC(=O)OC[C@H]1O[C@@H](ON=C(C)C)[C@H](OC(C)=O)[C@@H](OC(C)=O)[C@H]1OC(C)=O`, the activity, negative = inhibition is -5.84% [at 11.4 µM]. For `O=C(Cc1cccc2ccccc12)N/N=C/c1ccc(Sc2nc3ccccc3s2)o1`, the “activity, negative = inhibition” value is -12.4%.

With `CCOC(=O)c1ccc(N)cc1`, the AC50 was 2 µM (active). The same measure, in the same setting: the result for `Cc1ccc(CSc2nnc3c(n2)OC2(Nc4ccccc4-3)C(=O)Nc3ccc(F)cc32)cc1` (stereo not drawn) reads 14.1 µM (active). In the case of `CCCNC(=O)Cn1cnc2sc(C(=O)Nc3ccc4c(c3)OCO4)c(C)c2c1=O`, the “activity, negative = inhibition” value is 3.48%. Same read-out and setting: next, `COC(=O)c1ccc(C(NC(=O)c2ccccc2)[C@]2(C)C[C@H]2C2CCCCC2)cc1` (stereo partly drawn): -1.81%. As for `CC(=O)N1CCC2(CCCN(c3ccccn3)C2)CC1`, the “activity, negative = inhibition” value was 3.81%. In the case of `COC(=O)C(C)(C(=O)OC)c1ccc([N+](=O)[O-])cn1`, the “activity, negative = inhibition” value is -26.4%. Still for that read-out and setting: next, `CC1(C)[C@@H]2CC[C@]1(CC(=O)O)[C@H](Cl)C2`: -14.2% [at 11.4 µM]. For `CN(C)c1ccnc(Oc2ccc(Cl)cc2)c1C#N`, the AC50 was 2.51 µM (active).

As to `CCCCOc1cc(C(=O)NCCN(CC)CC)c2ccccc2n1`, the AC50 was 5.01 µM (active). Take `N#CCCn1nnc2ccccc21`: the “activity, negative = inhibition” value was -20.3%. Still for that read-out and setting: next, `C=CC[C@@H]1C=C[C@@H](O/N=C\C[C@@H]2C=C[C@H](OC(C)=O)[C@H](COC(C)=O)O2)[C@@H](CO)O1`: -8.91% [at 11.4 µM].

Consider `NCc1nnn(Cc2ccccc2)c1N`, for which the activity, negative = inhibition is 2.27% [at 11.4 µM]. Take `Sc1ccc2ccccc2c1CNCc1ccccc1`: the AC50 was 1.26 µM (active).

As for `Cc1ccccc1NC(=O)c1cccc2nc3ccccc3nc12`, the concentration at half-maximal activity (AC50) was 2 µM (active). The same measure, in the same setting: next, `CNc1ncnc2ccc(-c3cccc(OC)c3)cc12`: 0.501 µM (active). For `OC(CCN1CCCCC1)(c1ccccc1)c1ccccc1`, the activity, negative = inhibition is -0.0902% [at 25.6 µM]. For the compound `COc1ccc(C(=O)N2CCC3(CC2)CCN(C(c2ccccc2)c2ccccc2)CC3)cc1`, the “activity, negative = inhibition” value was -14.1%. As to `O=C1COc2ccccc2CN1`, the “activity, negative = inhibition” value was -7.55%. The same measure, in the same setting: next, `O=C(CCn1nc(-c2ccc(Cl)cc2)c2ccccc2c1=O)NCCN1CCOCC1`: -17.2%. For `Nc1cc(=O)[nH]c(SCC(=O)Nc2ccc(S(=O)(=O)N3CCOCC3)cc2)n1`, the “activity, negative = inhibition” value was -6.97%. Still for that read-out and setting: the result for `O=S(=O)(c1ccccc1)N1CCC[C@@]2(CCN(c3ccncc3)C2)C1` reads -29%; that for `O=C(O)[C@@H](c1ccccc1)[C@@H](C(=O)O)c1ccccc1`, -12% [at 2.29 µM]; that for `Cc1cc(Cc2c(C)c(C)c(Cc3cc(C)cc(C(C)(C)C)c3O)c(C)c2C)c(O)c(C(C)(C)C)c1`, 4.96% [at 2.29 µM]. In the case of `COc1ccc(-n2c(=O)cnc3cnc(N(C)C)nc32)cc1`, the AC50 was 5.01 µM (active). The same measure, in the same setting: next, `c1ccc(CNc2ncnc3ccc(-c4ccc5c(c4)OCO5)cc23)cc1`: 0.2 µM (active).

Turning to `Cc1ccc(C(=O)c2ccc(CC(=O)O)n2C)cc1`, the “activity, negative = inhibition” value was -8.27% [at 25.6 µM]. For the compound `O=c1c(-c2cccs2)nc2cncnc2n1-c1ccccc1`, the half-maximal activity concentration (AC50) is 12.6 µM (active). For `NC(N)=[N+]1CCc2ccccc2C1`, the “activity, negative = inhibition” value is -11.2%. As for `CCCCCCCOC1(c2ccccc2)OC(=O)c2ccccc21` (stereo not drawn), the “activity, negative = inhibition” value is -19.2%. Regarding `COc1ccc(CNc2nc3nc4c(c(=O)n3[nH]2)CCC4)cc1`, the “activity, negative = inhibition” value was -14.6%. For `Cn1cccc1CC(=O)N/N=C\c1cccs1`, the AC50 is 15.8 µM (active). Turning to `Cc1cccc(C(=O)Nc2nnc(-c3ccc(C(C)(C)C)cc3)s2)c1`, the “activity, negative = inhibition” value was -14.1%.

As for `NC(=O)c1ccc(NC(=O)C2CCCO2)cc1` (stereo not drawn), the “activity, negative = inhibition” value was -0.873%. Turning to `CNC(=O)NC(=S)NC(=O)c1ccc(OC)cc1`, the AC50 is 10 µM (active). With `COc1ccc2[nH]cc(CCNc3ncncc3-c3cccnc3)c2c1`, the AC50 is 0.316 µM (active). Still for that read-out and setting: next, `Cc1cc(C)n(C(=O)c2cc3c(s2)CCCC3)n1`: 0.282 µM (active). Take `COc1ccc(-n2c(SC)nc(O)c(Cc3ccccc3)c2=O)cc1`: the “activity, negative = inhibition” value is -1.57%. On the same count and under the same terms, the result for `Nc1ccc(S(=O)(=O)Nc2ncccn2)cc1` reads -0.15% [at 25.6 µM]. Turning to `Cn1c(=O)c2c(nc(Cl)n2Cc2ccc(Cl)c(Cl)c2)n(C)c1=O`, the AC50 is 12.6 µM (active). As to `CCc1cc2c(nc1CC)CCN(CC/C(C)=N/O[C@@H]1O[C@H](COC(C)=O)[C@H](OC(C)=O)[C@H](OC(C)=O)[C@H]1OC(C)=O)C2`, the activity, negative = inhibition is 0.132% [at 11.4 µM].

In the case of `Cn1cc(-c2nc3cncnc3n(CCN)c2=O)c2ccccc21`, the AC50 was 6.31 µM (active). Same read-out and setting: next, `N=C(N)c1ccc(N=Nc2c(O)ccc3c2[nH]c2ccccc23)cc1`: 1.58 µM (active); `Clc1cccc(Nc2ncnc3ccc(Br)cc23)c1`: 0.562 µM (active). As to `CC1(C)O[C@H]2C[C@@H]3[C@H]4CCC5=CC(=O)CC[C@@]5(C)[C@]4(F)[C@@H](O)C[C@@]3(C)[C@@]2(C(=O)CCl)O1`, the “activity, negative = inhibition” value is -15.1% [at 25.6 µM]. Same read-out and setting: next, `CC(=O)O[C@]1(C(C)=O)CC[C@@H]2[C@@H]3C=C(C)C4=CC(=O)CC[C@@]4(C)[C@H]3CC[C@]21C`: -7.95% [at 25.6 µM]. As for `CCOC(=O)CCN1C(=O)[C@H]2[C@@H]3[C@H](O)C=CC(=O)[C@H]3CC[C@H]2C1=O`, the activity, negative = inhibition is -6.05% [at 11.4 µM].

For `O=C(OCCCN1CCCCC1)c1ccc(O)cc1`, the activity, negative = inhibition is -21.1% [at 11.4 µM]. Regarding `COc1ccccc1CNc1nc(-c2cccc(C#N)c2)nc2ccccc12`, the concentration at half-maximal activity (AC50) is 1.26 µM (active). On to `OC[C@H]1NC[C@@H](O)[C@@H](O)[C@H]1O`, for which the “activity, negative = inhibition” value is -6.82%.

For the compound `Cn1c2c(c(=O)n(C)c1=O)CN(CCN1CCNCC1)CN2`, the “activity, negative = inhibition” value was -2.63%. Consider `COc1ccc(Oc2nc3ccccc3nc2C(F)(F)F)cc1`, for which the AC50 is 1.12 µM (active). For `CN(C)C(=O)c1ccc(-c2ccc3ncnc(NCc4cccs4)c3c2)cc1`, the AC50 is 15.8 µM (active). Turning to `O=C(CCCN1C(=O)c2cccc3cccc(c23)C1=O)N1CCc2ccccc2C1`, the AC50 is 6.31 µM (active). Still for that read-out and setting: the result for `Cc1nnc(SCc2nc(N)nc(Nc3ccccc3)n2)s1` reads 4.47 µM (active). On the same count and under the same terms, the result for `Cc1cc(C)c(C#N)c(Oc2ccc(F)cc2)n1` reads 2.51 µM (active); that for `O=[N+]([O-])c1ccc(N2CCCC2)cc1N1CCCC1`, 0.316 µM (active). Consider `CCOC(=O)c1sc(NS(=O)(=O)c2ccccc2)nc1C`, for which the “activity, negative = inhibition” value is -4.5%. On to `CC(Cc1ccccc1)N/C=C1\CC(=O)NC1=O` (stereo not drawn), for which the AC50 result was “inactive”.

As for `Cc1cccc2c1Oc1ccccc1[C@@H]2NC(=O)c1ccc([N+](=O)[O-])cc1`, the AC50 was 1 µM (active).

With `COc1ccc(Cc2nc3ccc(S(=O)(=O)N4CCOCC4)cc3[nH]2)cc1OC`, the “activity, negative = inhibition” value was -7.49%. On the same count and under the same terms, next, `CO[C@@H](NC(N)=O)C(=O)O`: -6.36% [at 2.29 µM]. On the same count and under the same terms, next, `Nc1ccc(O)c(C(=O)O)c1`: -7.04% [at 25.6 µM]. As to `O=S(=O)(c1ccccc1)c1cnc(-c2cccnc2)nc1-c1ccc(Cl)cc1Cl`, the AC50 is 8.91 µM (active).

Consider `CO[C@@H]1COC(=O)[C@@H](CCSC)NC(=O)C/C=C\[C@@H](C)COC(=O)CCC[C@H]1C`, for which the activity, negative = inhibition is 0.608% [at 11.4 µM]. On the same count and under the same terms, the result for `C=C[C@@]1(C)CC(=O)[C@@]2(O)[C@@]3(C)[C@H](O)CCC(C)(C)[C@@H]3[C@H](O)[C@H](OC(C)=O)[C@]2(C)O1` reads -2.51%.

On to `O=C(CSc1nc2ccccc2o1)Nc1nc2ccccc2s1`, for which the AC50 was 3.16 µM (active). The same measure, in the same setting: next, `c1ccc(Nc2ncnc3ccc(-c4ccc5c(c4)OCO5)cc23)cc1`: 0.251 µM (active).

Regarding `O=c1cnc2cnc(N3CCOCC3)nc2n1C1CC1`, the AC50 is 6.31 µM (active). Same read-out and setting: the result for `Cn1c(=O)c(-c2ccccc2)nc2cnc(N3CCOCC3)nc21` reads 2 µM (active). With `O=C(CN1CCN(c2ccc(Cl)cc2)CC1)Nc1cccc(F)c1`, the AC50 was 12.6 µM (active). As for `O=c1c(-c2ccccc2)nc2cncnc2n1Cc1ccccc1Cl`, the AC50 is 2 µM (active).
